Source: PubChem BioAssay (National Center for Advancing Translational Sciences (NCATS))
KB-3-1 tox – qHTS assay for MDR1-selective chemotherapeutics: Primary screen using the parental adenocarcinoma cell KB-3-1; KB-3-1 viability, CellTiter-Glo ATP luminescence, 72 h; Potency, µM (doses to about 46.1 µM), usual class: cytotoxic; hit rate 1.4% among 400,000; AID 1347075, 2019; note: % is set by controls: 0 for no effect and ±100 for the full control effect; nearly all actives have a fitted effect of over 60% in size
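KB-3-1 cells, DMEM (no phenol red) + 10% FBS; compound by pin transfer, 72 h, 37 °C. Readout: CellTiter-Glo luminescence after 10 min. Data normalized, curve-fitted.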
KB-V1 cytotox – qHTS assay for MDR1-selective chemotherapeutics: Primary screen using the drug-selected MDR subline cells KB-V1; KB-V1 MDR cells viability, CellTiter-Glo, 72 h; Potency, µM (doses to about 46.1 µM), usual class: cytotoxic; hit rate 3.4% among 400,000; note: % is set by controls: 0 for no effect and ±100 for the full control effect; nearly all actives have a fitted effect of over 60% in size
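KB-V1 cells (P-gp-expressing MDR subline of KB-3-1) in phenol-red-free DMEM with 10% FBS were exposed to library compounds over a concentration series for 72 h at 37 degrees C. Viability read by CellTiter-Glo luminescence; concentration-effect curves fitted after normalization.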
MCF10A rerep – A quantitative high throughput screen for small molecules that induce DNA re-replication in MCF 10a normal breast cells; MCF 10A DNA re-replication, Hoechst nuclear intensity, 48 h; Potency, µM (titrated, usually from 46.1 µM), inactives show at the top dose activity, positive = re-replication, actives largely listed as activators; hit rate 2.9% among 350,000; AID 624296, 2012; note: % of control where 0% means no effect; nearly all actives have a fitted effect of over 50% in size
PINK1 modulator – A Quantitative High throughput Screen to Identify Chemical Modulators of PINK1 Expression; PINK1 immunofluorescence, high-content cytometry, 24 h; hit rate 0.2% among 410,000; Potency, µM (top dose mostly 76.6 µM), without a hit: top-dose activation (PINK1 increase), usual class: activators; active = well fitted activation curve with a large enough effect; inconclusive = small, poorly fitted or top-dose-only effect; cell line not stated here; note: % of control where 0% means no effect; nearly all actives have a fitted effect of over 65% in size
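Cells are seeded, rested 12 hours, then given compound at five concentrations or DMSO for 24 hours. After fixation, blocking and antibody staining, PINK1 amount and mitochondrial localization are scored; CCCP serves as control.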
SW480 rerep – A quantitative high throughput screen for small molecules that induce DNA re-replication in SW480 colon adenocarcinoma cells | Potency, µM (doses to about 46.1 µM), inactives show top-dose re-replication activation, hits mostly activators | SW480 DNA re-replication, Hoechst DNA content imaging, 48 h | hit rate 1.8% among 340,000; note: % of control where 0% means no effect; nearly all actives have a fitted effect of over 55% in size
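Per well, 250 cells were exposed to pinned compound for 48 hr. Nuclear DNA was visualised with Hoechst (40 min, 37 C) and total object intensity recorded by fluorescence scanning.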
Numbers without * were called inactive; i = inactive; u = inconclusive; x = no result given; [ ] = remark or other dose. This is a sample that favours compounds with a hit; in the whole collection about 6.7% have one here. Unless noted, calls come from the whole dose curve; as a rule, active = well fitted curve in the direction sought with a large enough effect; inconclusive = small, poorly fitted or top-dose-only effect, or another doubt; inactive = no such curve, though single readings can be large; an effect the other way counts as inactive or inconclusive. Potency is the fitted concentration of half-maximal effect.

SMILES	KB-3-1 tox	KB-V1 cytotox	MCF10A rerep	PINK1 modulator	SW480 rerep
Cc1ccc(NC(=O)CSc2nc3ccccc3c3nc4ccccc4n23)cc1	0.92µM*	1.64µM*	1.46µM*	12.6%[38.3 µM]	0.651µM*
Cc1ccc(-n2c(-c3ccccc3)nsc2=NC#N)cc1	i	i	x	0.6%	x
COc1ccc(N(CC(=O)Nc2ccc(C)cc2C)S(=O)(=O)c2c(C)n[nH]c2C)cc1	u	u	2.1%	-0.6%	u
CS(=O)(=O)Nc1cccc(C2=NN(C(=O)CCC(=O)O)C(c3cccs3)C2)c1 (stereo not drawn)	i	i	18.4%	-1.2%	-7.0%
COc1ccc(C(C#N)=Cc2ccc(NC(C)=O)cc2)cc1	i	i	16.4µM*	-0.9%	u
CC(=O)c1ccc(NS(=O)(=O)c2ccc3ccccc3c2)cc1	i	16.4µM*	6.6%	0.1%	-11.0%
CCOc1ccc(C(=O)NCc2ccccc2)cc1Br	i	18.4µM*	2.2%	-0.6%	69.8%
O=C(CCC1N=C2c3ccccc3N=C(SCc3ccc(F)cc3)N2C1=O)NCc1ccco1 (stereo not drawn)	i	i	6.1%	-1.8%	0.4%
Cc1ccc(NC(=O)CCC(=O)NNC(=O)Cc2ccccc2)cc1C	i	i	1.84µM*	x	5.9%
NC(=O)c1ccsc1NC(=O)c1ccc(S(=O)(=O)N2CCCc3ccccc32)cc1	23.1µM*	u	u	1.5%	u
CC1CCCN(C(=O)c2cccc(S(=O)(=O)Nc3cc(C(F)(F)F)ccc3Cl)c2)C1 (stereo not drawn)	i	18.4µM*	u	1.2%	-100.7%
CC(C)N1CCc2c(sc(NC(=O)c3ccc(S(=O)(=O)N4CCc5ccccc54)cc3)c2C(N)=O)C1	20.6µM*	u	u	-1.3%	2.6%
Cc1ccc(C(=O)c2ccccc2C(=O)OCC(=O)Nc2cccc([N+](=O)[O-])c2)cc1	i	23.1µM*	18.2%	3.3%	2.4%
CC1Cc2ccccc2N1C(=O)CSc1nnc(Cn2nnc3ccccc32)n1C (stereo not drawn)	i	18.4µM*	4.4%	-0.7%	-1.9%
Cc1c(C(=O)Nc2nccs2)sc2nc(-c3cccs3)cc(C(F)(F)F)c12	9.2µM*	u	u	u	u
COc1cc(OC)cc(-c2cc3nc(C)c(CCC(=O)O)c(C)n3n2)c1	i	i	18.4µM*	3.4%	0.1%
O=C(CNC(=O)c1cc(-c2ccccc2)nn1-c1ccccc1)Nc1ccccc1Br	i	i	11.6µM*	2.4%	-24.1%
CCn1c2ccc(F)cc2c2nnc(NN)nc21	i	i	19.9%	8.4%	u
Cc1ccc(Nc2cc(C)nc3nc(Cc4ccc(Cl)cc4)nn23)cc1	i	i	x	23.6%	x
CCOC(=O)[C@@H]1[C@H]2COc3cc(OC)ccc3[C@@H]2N2C(=O)N(c3ccc(C(F)(F)F)cc3)C(=O)[C@@]12C	i	i	-6.0%	1.1%	-3.6%
O=c1c2sc3ccccc3c2n(Cc2cccc(F)c2)c(=O)n1CCc1ccccc1	i	i	x	2.8%	x
Cc1cc(C)n2ncc(C(=O)NCC(C)C)c2n1	i	i	x	x	x
CCN1CCN(C(=O)Nc2cc(Cl)ccc2OC)CC1	i	i	3.66µM*	1.8%	-8.3%
COc1ccc(N2Cc3cccc(C(=O)Nc4cccc(F)c4)c3C2=O)cc1	i	i	x	2.1%	x
O=c1c2ccccc2oc2cc(C#CC3(O)CCCCC3)ccc12	i	i	20.6µM*	1.9%	2.6%
SMILES	KB-3-1 tox	KB-V1 cytotox	MCF10A rerep	PINK1 modulator	SW480 rerep
O=C(OCn1ncc(Br)c(Br)c1=O)c1ccccc1Cl	18.4µM*	5.8µM*	7.94µM*	-1.0%	5.62µM*
CCOc1ccccc1OCCCC(=O)N1CCN(S(=O)(=O)c2ccc(C)cc2)CC1	i	i	10.2%	-2.5%	3.2%
Cc1ccc(C)c(OCCCNC2CCCC2)c1C	i	i	u	2.2%	u
Cc1ccc(NS(=O)(=O)c2cc(-c3cnc(C4CC4)o3)ccc2C)cc1Cl	u	u	x	5.4%	x
COC(=O)C[C@H]1C[C@@H]2c3cc(NC(=O)NC4CCCC4)ccc3O[C@@H]2[C@@H](CO)O1	i	i	x	0.4%	x
NC(=O)c1cc(Br)cc2c3c([nH]c12)CCCC3	8.2µM*	16.4µM*	u	-1.1%	u
Cc1nn(C)c(Cl)c1CN1CCOc2ccc(CN3CCC(Oc4cccnc4)CC3)cc2C1	x	x	x	0.3%	x
CCCOc1ccc(C2=NNC(=O)CC2)cc1	i	0.206µM*	11.5%	-1.3%	-90.4%
COc1cc(/C=N/NC(=O)c2c(-c3c(Cl)cccc3Cl)noc2C)ccc1OCC(N)=O	i	u	0.8%	0.3%	-12.6%
CCOC(=O)c1ccc(N2C(=O)c3n[nH]c(C)c3C2c2ccc(OCC)cc2)cc1 (stereo not drawn)	23.1µM*	u	x	7.3%	x
O=C(CN1CCN(S(=O)(=O)N2CCCCC2)CC1)Nc1ccc(Cl)c(Cl)c1	u	13µM*	u	1.5%	-6.3%
c1ccc(CCc2nn3c(Cn4cnc5ccccc54)nnc3s2)cc1	u	18.4µM*	0.0%	-2.1%[38.3 µM]	-0.2%
COc1cccc(CNC(=O)c2ccc3nc(N4CCCCC4)sc3c2)c1OC	i	i	x	0.4%	x
CC(C)=CCc1c(O)cc2c(=O)c3ccc(O)cc3oc2c1O	i	u	14.7%	2.9%	3.3%
N#Cc1c(-c2cccnc2)c2c([nH]c1=O)-c1ccccc1OC2	i	i	14.6µM*	4.2%	2.59µM*
CN(C)S(=O)(=O)N1CCN(CC(=O)Nc2ccc(Br)cc2)CC1	i	i	7.5%	-0.5%	u
CC(C)c1ccc(/C=C/c2[nH]c(=O)[nH]c(=O)c2[N+](=O)[O-])cc1	i	i	18.4µM*	-0.7%	-5.9%
COC(=O)C1=C(C)NC(C)=C(C(=O)OCC(C)C)C1c1ccccc1[N+](=O)[O-] (stereo not drawn)	i	3.66µM*	26.6µM*	2.4%	u
Cc1sc2ncnc(N3CCN(S(=O)(=O)c4ccccc4)CC3)c2c1C	i	7.31µM*	11.7%	1.7%	-7.4%
O=C(O)c1ccc(N=NNc2cccc([N+](=O)[O-])c2)cc1	i	i	-0.3%	1.9%	-8.7%
